High-throughput results (PubChem)
Sm TGR inh = inhibitors of Schistosoma mansoni thioredoxin glutathione reductase; Q962Y6; purified TGR, DTNB reduction, TNB absorbance 405 nm; Potency, µM (highest dose often 114 µM), for inactives: at the top dose activity change, negative = inhibition, usual class: inhibitors; 360,000 compounds, 3% hits; AID 485364; also: nearly all actives have a fitted effect of over 60% in size
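TGR 20 nM + NADPH 100 uM (dispensed conc.), cpd preinc 15 min RT; start with NADPH (500 uM addition) then DTNB (15 mM addition). Kinetic TNB absorbance, 405 nm filter. Four-parameter Hill fit across titration.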
Tb PYK inh = T. brucei pyruvate kinase inhibition. TbPYK enzyme, Kinase-Glo Plus ATP luminescence, 45 min. Potency, µM (top dose mostly 76.8 µM), without a hit: at the top dose activity, negative = inhibition, actives largely listed as inhibitors. 410,000 compounds, 0.12% hits; also: nearly all actives have a fitted effect of over 50% in size
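TbPYK + substrate in 50 mM TEA pH 7.2, 100 mM KCl, 10 mM MgCl2, 0.05% BSA, 0.01% Tween-20; cpd pinned; ADP 130 uM final; 45 min RT; Kinase-Glo Plus 10 min; luminescence endpoint.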
RE007 growth inh = less growth of the S. pombe RE007 Vpr strain. S. pombe RE007 Vpr strain, BacTiter-Glo ATP luminescence, 24 h. Potency, µM (highest dose often 92.2 µM), for the others: top-dose activity change, negative = less growth, usual class: inhibitors. 360,000 compounds, 0.21% hits. AID 651644; active = well fitted falling curve with a large enough effect; inconclusive = small, poorly fitted or top-dose-only effect; inactive = no such curve, though single readings can be large or run the other way; also: nearly all actives have a fitted effect of over 50% in size
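Fission yeast RE007 carrying one integrated HIV-1 vpr copy, seeded at OD 0.01 in PMG+AL medium with 23 nL pinned compound. Grown 24 h at 30 degrees; viability read by BacTiter-Glo luminescence after 5 min.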
FMDV inh = foot and mouth disease virus antiviral activity; FMDV antiviral cell-based qHTS; Potency, µM (highest dose often 57.9 µM), for the others: at the top dose activity change, negative = inhibition, hits mostly inhibitors; 410,000 compounds, 1.2% hits; AID 1159524; calls by dose curve; tested in HEK293T cells; also: read-out not given here; nearly all actives have a fitted effect of over 45% in size
* marks the source's active call; other numbers are inactive results; ? = inconclusive; · = not tested or not shown; [ ] = dose if it differs, or a comment. Most compounds without a hit are left out; they make up all but 3.7% or so of the library. Unless noted, calls follow the shape of the dose curve; as a rule, active = well fitted curve in the direction sought with a large enough effect; inconclusive = small, poorly fitted or top-dose-only effect, or another doubt; inactive = no such curve, though single readings can be large; an effect the other way counts as inactive or inconclusive. % is scaled to controls: 0 for no effect and ±100 for the full control effect; potency is read from the fitted curve at half-maximal effect.

SMILES	Sm TGR inh	Tb PYK inh	RE007 growth inh	FMDV inh
CCc1ccc(S(=O)(=O)c2cn(Cc3ccccc3)c3cc(N4CCCC4)c(F)cc3c2=O)cc1	3%	-3%	·	6%
O=C1NC(c2ccccn2)Nc2sc3c(c21)CCC3 (configuration not stated)	32µM*	-13%	?	37%
Cc1ccc(/C=c2\sc3n(c2=O)CN(c2cccc(Br)c2)CN=3)o1	25µM*	-5%	4%	-6%
O=C(OCC(COC(=O)c1cccnc1)(COC(=O)c1cccnc1)COC(=O)c1cccnc1)c1cccnc1	·	2%	·	·
CCOc1ccc(OC(=O)c2cn(-c3cccc(OC)c3)c(=O)c3ccccc23)cc1	0%	-4%	·	0%
Cc1ccc2nc(SCC(=O)NCC3Cc4cc(-c5ncccc5C)ccc4O3)[nH]c2c1 (configuration not stated)	·	·	·	-28%
Cc1nc(-c2ccccc2)sc1C(=O)/C=C/c1ccc(Cl)cc1	-1%	2%	5%	25µM*
CC(C)OCCCN1C(=O)c2[nH]nc(-c3ccccc3O)c2C1c1cccc(OCc2ccccc2)c1 (configuration not stated)	13%	-1%	·	?
Cc1cc(-c2n[nH]c(=S)n2/N=C/c2ccc(Br)s2)n[nH]1	-7%	1.1µM*	·	-20%
Cc1cnc(C)c(N2CCN(Cc3nc(-c4cccc(F)c4F)oc3C)CC2)n1	35µM*	-2%	0%	-24%
Cc1ccc(NS(=O)(=O)c2ccc(-c3cc(C)no3)cc2)c(Br)c1	7%	1%	·	-19%
CN(C)c1cccc2c1c(NS(=O)(=O)c1cn(C)cn1)nn2C	50µM*	?	14%	-4%
COc1cccc(CNC(=O)C(NS(=O)(=O)c2ccc3c(c2)oc(=O)n3C)C(C)C)c1 (configuration not stated)	0%	-5%	·	4%
CCn1c(-c2cccnc2)nc2cc(NC(=O)COC)cc(C(=O)N3CC[C@@H]4CCCC[C@H]4C3)c21	·	·	·	-7%
Cc1cnc(CNc2ccnc(-c3ccoc3)n2)cn1	·	·	·	5%
O=C(NCCc1ccc(F)cc1)C(=O)NCC(c1cccs1)S(=O)(=O)c1cccs1 (configuration not stated)	?	2%	·	?
COCCn1c(C)cc(C(=O)COC(=O)c2ccccc2Br)c1C	-9%	-21%	-25%	35µM*
Cc1cc(C(=O)COC(=O)c2ccccc2O)c(C)n1Cc1cccs1	3%	2%	-26%	28µM*
CCn1nc(C)cc1C(=O)Sc1cccc(Br)c1	5.6µM*	-1%	-8%	?
Clc1ccc(C[n+]2csc3ccccc32)cc1	4.5µM*	?	3%	13%
CCCS(=O)(=O)c1nc(S(=O)(=O)c2ccc(C)cc2)c(N(C)Cc2ccccc2)s1	1%	-7%	·	-7%
COc1cc2c(cc1OC)C1O[C@](CCCCN3C(=O)c4ccccc4C3=O)(C2)OC2=C1C(=O)OC1(CCCCC1)C2	4.5µM*	·	·	·
CCN(CC)C(=O)c1cccc(-c2csc(C(C)(O)c3cccc(OC)c3)n2)c1 (configuration not stated)	·	-4%	4%	35µM*
COc1ccc(NC(=O)c2ccc(-c3ccc([N+](=O)[O-])cc3)o2)cc1	?	-4%	4%	-15%
CCOc1ccc(NC(=O)CCc2c(C)nc3nc(C)nn3c2C)cc1	-4%	-8%	·	-1%
SMILES	Sm TGR inh	Tb PYK inh	RE007 growth inh	FMDV inh
CCOC(=O)c1c(C)oc2nc(C)nc(NCCc3ccc(C)cc3)c12	-15%	-2%	·	-10%
O=C(O)c1ccc(S(=O)(=O)N[C@@H](Cc2ccc(O)cc2)C(=O)O)cc1	45µM*	·	·	·
Oc1cc2c(cc1O)C(c1ccccc1)CNCC2 (configuration not stated)	·	?	-12%[18.4 µM]	-12%
Cc1ccc(-n2c(-c3cc(-c4ccco4)[nH]n3)n[nH]c2=S)c(Br)c1	-31%	?	14%	-2%
CC(C)c1cnc2c(c1SCC(=O)NCc1ccccc1Cl)c(=O)n(C)c(=O)n2C	21%	?	·	7%
NC(CCC(=O)NCS(=O)(=O)O)C(=O)O (configuration not stated)	·	·	·	-7%
COC(=O)c1ccc(NC(=O)c2nn(C)c3c2COc2ccccc2-3)cc1	?	5%	·	?
CCc1ccc2oc(-c3ccc(NC(C)=O)cc3)nc2c1	-3%	0%	5.6µM*	1%
COc1ccc(CNC(=O)Cn2ncc3c([nH]c4ccccc43)c2=O)cc1	3%	-2%	·	-17%
Cc1ccc(C)c(N2CCN(C(=O)CN3CCSc4ccc(S(=O)(=O)N(C)C)cc43)CC2)c1	0%	-4%	·	0%
CN(C(=O)Oc1ccc([N+](=O)[O-])cc1)c1ccccc1	8%	1%	-5%	6%
CC(NS(=O)(=O)OCC(Cl)(Cl)Cl)c1ccc(C(C)(C)C)cc1 (configuration not stated)	0%	1%	?	22µM*
COC(=O)NC(NC(=S)Nc1ccc([N+](=O)[O-])cc1)C(Cl)(Cl)Cl (configuration not stated)	20µM*	-11%	20%	-23%
O=C(O)CCn1cc(/C=C/C(=O)c2ccc(Cl)cc2)c(-c2ccc(Br)cc2)n1	?	3%	?	16µM*
CC(=O)Nc1ccc(NC(=O)CSc2nc(N)c(NC(=O)c3ccccc3F)c(=O)[nH]2)cc1	89µM*	-1%	-20%	-9%
COCCNC(=O)c1c(NC(=O)c2ccco2)n(Cc2ccccc2)c2nc3ccccc3nc12	25µM*	-11%	-3%	-7%
Cc1cc(C)cc(N2CN=c3s/c(=C\c4ccco4)c(=O)n3C2)c1	-14%	2%	-14%	-9%
Cc1cc(=O)oc(C)c1C(=O)Nc1ccc2nsnc2c1	-2%	16%	15%	25µM*
COc1cc(/C=N/N2CCCCC2)cc(OC)c1O	14µM*	?	-10%	37%
Cc1cc(O)c(C(c2ccc(F)cc2)N2CCN(c3ccccc3)CC2)c(=O)n1Cc1ccco1 (configuration not stated)	10µM*	-9%	·	0%
O=C(c1ccccc1)c1ccc2nc(-c3ccco3)c(-c3ccco3)nc2c1	·	?	-3%	2%
Cc1ccc2nsnc2c1N	-15%	7%	-7%	-12%
COc1ccccc1C(CCN(Cc1ccccc1)C(C)=O)c1ccco1 (configuration not stated)	18µM*	-3%	15%	-23%
C=C1[C@@H](O)[C@H](Cc2ccccc2)N(Cc2ccccc2Br)S1(=O)=O	·	-1%	-10%	18µM*
